{"source": "the supplement of paper PMC8047044", "note": "Several values for one entry are separate records, joined by “and”; a condition that tells them apart may be missing. Identical values can stand only once."}
{"system": "Neuro-2a", "test": "neurite formation score, plate-normalized to DMSO control mean 5.04 (score (0-8 scale)); higher = more or longer neurites", "details": "0.1 µM", "method": "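Neuro-2a mouse neuroblastoma cells in PLL-coated 96-well plates were pre-treated for 1 h in DMEM(+) with each kinase inhibitor at 0.1 µM, then switched to serum-free DMEM(-) with inhibitor to induce neurite outgrowth and fixed about 2-3 h later. Three blinded observers scored neurite formation from 0 (no neurites) to 8 (long neurites on almost all cells).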"}
{"smiles": "CCS(=O)(=O)c1cccc(-c2cc(C(=O)NC3CCN(C)CC3)c(C)c3[nH]c4ncc(C)cc4c23)c1", "neurite formation score": 4.58}
{"smiles": "Cc1ccc(C(=O)Nc2ccc(CN3CCN(C)CC3)c(C(F)(F)F)c2)cc1C#Cc1cnc2cccnn12", "neurite formation score": 3.88}
{"smiles": "O=C(Nc1cccc(Nc2ncc(Br)c(NCCc3cnc[nH]3)n2)c1)N1CCCC1", "neurite formation score": 4.71}
{"smiles": "CCN(CCCOc1ccc2c(Nc3cc(CC(=O)Nc4cccc(F)c4)[nH]n3)ncnc2c1)CCOP(=O)(O)O", "neurite formation score": 4.71}
{"smiles": "O=c1cc(N2CCOCC2)oc2c(-c3cccc4c3sc3ccccc34)cccc12", "neurite formation score": 4.21}
{"smiles": "CNC(=O)CN1CCC(Oc2cc3c(Nc4cccc(Cl)c4F)ncnc3cc2OC)CC1", "note": "[AZD8931 (Sapitinib)]", "neurite formation score": 4.25}
{"smiles": "CCCS(=O)(=O)Nc1ccc(F)c(C(=O)c2c[nH]c3ncc(Cl)cc23)c1F", "neurite formation score": 4.38}
{"smiles": "O=C(Nc1ccc(OC(F)(F)F)cc1)c1sccc1NCc1ccnc2ccccc12", "neurite formation score": 3.38}
{"smiles": "Nc1cccc(-c2cc3c(Oc4cccc(O)c4)ncnc3[nH]2)c1", "neurite formation score": 3.75}
{"smiles": "Cc1ccc([N+](=O)[O-])cc1S(=O)(=O)N(C)/N=C/c1cnc2ccc(Br)cn12", "neurite formation score": 3.08}
{"smiles": "Cc1ccccc1-n1c(Cn2nc(-c3cccc(O)c3)c3c(N)ncnc32)nc2cccc(C)c2c1=O", "neurite formation score": 4.75}
{"smiles": "N#CC[C@H](C1CCCC1)n1cc(-c2ncnc3[nH]ccc23)cn1", "note": "[Ruxolitinib phosphate]", "neurite formation score": 4.92}
{"smiles": "Cc1cc(NC(=O)c2cccc(NC(=O)/C=C/CN(C)C)c2)ccc1Nc1nccc(-c2cccnc2)n1", "neurite formation score": 4.58}
{"smiles": "CC(C)CCN1c2nc(Nc3cc(F)c(O)c(F)c3)ncc2N(C)C(=O)C1C", "note": "(stereo not given)", "neurite formation score": 3.42}
{"smiles": "CC(C)[C@H](CO)Nc1nc(Nc2ccc(C(=O)O)c(Cl)c2)c2ncn(C(C)C)c2n1", "note": "[Purvalanol B]", "neurite formation score": 4.92}
{"smiles": "O=C(NC(NC(=S)Nc1ccc(F)c([N+](=O)[O-])c1)C(Cl)(Cl)Cl)C(c1ccccc1)c1ccccc1", "note": "(stereo not given)", "neurite formation score": 4.25}
{"smiles": "N#CC[C@H](C1CCCC1)n1cc(-c2ncnc3[nH]ccc23)cn1", "neurite formation score": 5.04}
{"smiles": "O=C1NCCc2[nH]c(-c3ccncc3)cc21", "neurite formation score": 5.92}
{"smiles": "NC(=O)c1cccc(-c2cc(Nc3ccc(OC(F)(F)F)cc3)ncn2)c1", "neurite formation score": 3.76}
{"smiles": "CCCCCCCCCCCCCCCCOP(=O)([O-])OCC[N+](C)(C)C", "note": "[Miltefosine]", "neurite formation score": 2.58}
{"smiles": "C=CC(=O)Nc1ccc2ncnc(Nc3ccc(OCc4cccc(F)c4)c(Cl)c3)c2c1", "neurite formation score": 4.21}
{"smiles": "NC(=O)Nc1cc(-c2cccc(F)c2)sc1C(=O)N[C@H]1CCCNC1", "neurite formation score": 4.21}
{"smiles": "CC(=O)Nc1cccc(-n2c(=O)n(C3CC3)c(=O)c3c(Nc4ccc(I)cc4F)n(C)c(=O)c(C)c32)c1", "neurite formation score": 4.38}
{"smiles": "C[C@@H]1COCCN1c1cc(C2(S(C)(=O)=O)CC2)nc(-c2cccc3[nH]ccc23)n1", "neurite formation score": 4.71}
{"smiles": "CC(C)c1cc(CNc2nc(Nc3cc(C4CC4)[nH]n3)cc(N3CCN(C)CC3)n2)on1", "neurite formation score": 4.92}
{"smiles": "Cc1cc(Nc2nc(N[C@@H](C)c3ncc(F)cn3)ncc2Cl)[nH]n1", "neurite formation score": 3.09}
{"smiles": "CNc1nc(-c2ccc3c(N)n[nH]c3c2)cc(N2C[C@@H](C(=O)NC3CCCCC3)CC[C@H]2C)n1", "neurite formation score": 1.42}
{"smiles": "CC1=CC(=O)C(C(C)C)=C/C1=N/OC(=O)c1ccccc1C", "note": "[Poloxin]", "neurite formation score": 5.25}
{"smiles": "O=c1ncn2nc(Sc3ccc(F)cc3F)ccc2c1-c1c(Cl)cccc1Cl", "neurite formation score": 4.92}
{"smiles": "COc1ccc(C(=O)Nc2sc3c(c2C(N)=O)CCCC3)cc1OC", "neurite formation score": 4.71}
{"smiles": "NC(=S)N/N=C/c1ncccc1N", "note": "[Triapine]", "neurite formation score": 3.75}
{"smiles": "CN1CCC(Nc2nc(Nc3ccc(Oc4ccccc4)cc3)c3c(=O)[nH]cc(Br)c3n2)CC1", "neurite formation score": 4.25}
{"smiles": "CC(=O)c1c(C)c2cnc(Nc3ccc(N4CCNCC4)cn3)nc2n(C2CCCC2)c1=O", "neurite formation score": "4.88 and 4.54"}
{"smiles": "CN1CCN(c2nc(C3=C(c4c[nH]c5ccccc45)C(=O)NC3=O)c3ccccc3n2)CC1", "note": "[Sotrastaurin (AEB071)]", "neurite formation score": 4.92}
{"smiles": "CC(C)(C)NS(=O)(=O)c1cncc(-c2cc(F)c3nc(N)nn3c2)c1", "neurite formation score": 4.92}
{"smiles": "COc1ccccc1-c1cc(Nc2cccc(CS(N)(=O)=O)c2)ncn1", "neurite formation score": 4.42}
{"smiles": "CCCNC(=O)Nc1ccc(Oc2ncnc3cc(OC)c(OC)cc23)cc1Cl", "neurite formation score": 5.54}
{"smiles": "O=[N+]([O-])c1ccc(Nc2nc(N3CCOCC3)nc(N3CCOCC3)n2)cc1", "neurite formation score": 5.08}
{"smiles": "Cn1cnc(-c2cc3nccc(Oc4ccc(NC(=S)NC(=O)Cc5ccccc5)cc4F)c3s2)c1", "neurite formation score": 4.92}
{"smiles": "N#Cc1ccc2[nH]c(O)c(-c3ccc(CN4CCOCC4)cn3)c2c1", "neurite formation score": 4.08}
